In PubChem BioAssay (NCI):
The panel holds about 83,000 compounds, 20% with a hit somewhere; the sample as a whole holds those more often.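 For each line, cells grew in 96-well plates with the test compound present at a single concentration for 48 hours.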 Activity calls are given as the source filed them.

The compounds below were run on SK-OV-3 ovarian (assay: NCI-60 one-dose screen, 48 h (100 = growth as untreated, 0 = no growth, -100 = all killed)). Settings: 10 µM unless noted.
Description: Growth inhibition of the SK-OV-3 human tumor cell line is measured as a screen for anti-cancer activity. Cells are grown in 96 well plates and exposed to the test compound for 48 hours. Compounds are tested at a single concentration, which is 10^-5 M for most compounds. The reported endpoint is percent growth (GI% or GIPRCNT), where numbers from 0 - 100% represent growth inhibition, and numbers from -100% - 0 represent cell death. For example, a value of 40 represents 60% growth inhibition. A value of 0 means no net growth occurred over the course of the experiment. A value of -40 indicates 40% of cells at the beginning of the experiment died by the end of the experiment. A value of -100 means all cells are dead at the end of the experiment.
NCI-60 Human Tumor Cell Lines Screen was performed using the standard one-dose NCI protocol, which is described in more detail at https://dtp.cancer.gov/discovery_development/nci-60/default.htm.
Compounds with GIPRCNT values below 10 were considered active. Activity score was based on GIPRCNT using the following formula: […]
Score is 0 for GIPRCNT values of 100 or above, 50 for GIPRCNT values of 0, and 100 for GIPRCNT values of -100.
For `Cc1nc2sc(C(=O)Nc3ccc(Br)cc3)c(N)c2cc1C(O)c1ccccc1` (stereo not given), the growth was 78.3% (inactive).
In the case of `CCN(CC)Cc1cc(C=C2C(=O)NC(=S)NC2=O)cc(OC)c1O`, the growth is reported as 111% (inactive).
For `CC1=C2[C@@H](CC1)[C@]1(C)O[C@@](C(C)C)(C[C@H]1OC(=O)[C@H](C)O)[C@H]2OC(=O)/C=C/c1ccccc1`, the growth was 83.5% (inactive).
In the case of `O=S(=O)(Nc1ccc(F)cc1F)c1ccc(-c2cnc(C3CC3)o2)cc1`, the growth is reported as 45.6% (inactive).
With `NC(=O)C(=O)c1ccccc1NC=O` the growth was 97.4% (inactive).
In the case of `O=C(Nc1cccc(Cl)c1)Nc1cccc(Cn2c(=O)[nH]c3ccc(Oc4ncccn4)cc3c2=O)c1`, the growth is reported as 70.7% (inactive).
In the case of `O=C(c1ccncc1)N1N=C(c2ccc(Cl)cc2)C[C@H]1c1cn(-c2ccccc2)nc1-c1ccccc1`, the growth is reported as 83.4% (inactive).
In the case of `COc1ccc(Nc2nc(-c3cc(O)c(C)c(C)c3O)cs2)cc1`, the growth is reported as 71.3% (inactive).
With `CCOC(=O)c1c(NC(=O)c2cccc(C(F)(F)F)c2)sc2c(CN(C)C)c(O)ccc12` the growth was 101% (inactive).
`O=C(Nc1cccc(-c2ccc(N3CCOCC3)nn2)c1)Nc1cccc(C(F)(F)F)c1` was tested, and the growth was 104% (inactive).
`CCCOC(=O)Nc1nc2ccc(SCC(C)C)cc2s1` was tested, and the growth was 48.5% (inactive).
`CCOC(=O)NC(C)C` was tested, and the growth was 117% (inactive).
For `Cc1cc(C(=O)Nc2ncc(Cc3cccc(C(F)(F)F)c3)s2)c2ccccc2n1`, the growth was 36% (inactive).
With `COc1ccc(NC2=C(I)C(=O)c3ncccc3C2=O)cc1` the growth was 50% (inactive).
For `COC1/C=C/OC2(C)Oc3c(C)c(O)c4c(O)c(c(/C=N/Nc5ccc([N+](=O)[O-])cc5[N+](=O)[O-])c(O)c4c3C2=O)NC(=O)C(C)=C/C=C/C(C)C(O)C(C)C(O)C(C)C(OC(C)=O)C1C` (stereo not given), the growth was 112% (inactive).
For `COCCn1cc(-c2csc(-c3cn(C)c4ccc(Br)cc34)n2)c2cccnc21`, the growth was 71.9% (inactive).
With `O=S(=O)(Nc1cc(F)cc(Cl)c1)c1ccc(-c2cnc(C3CC3)o2)cc1` the growth was 44.2% (inactive).
`Cc1[nH]c(C(=O)Nc2ccc(C(=O)N3CCN(c4cc5c(cc4F)c(=O)c(C(=O)O)cn5C4CC4)CC3)cc2OC(C)C)c(Cl)c1Cl` was tested, and the growth was 110% (inactive).
`Cn1ccnc1C(=O)/C=C/c1ccc(CC(=O)Nc2cc(C(F)(F)F)cc(C(F)(F)F)c2)cc1` was tested, and the growth was 109% (inactive).
In the case of `Nc1nc(-c2ccc(Cl)cc2)nc2c1sc(=S)n2-c1ccccc1`, the growth is reported as 23.4% (inactive).
With `CC(=O)Oc1ccc(/C(=C(\C)c2ccc(Cl)cc2)c2ccc(OCCN3CCCCC3)cc2)cc1` the growth was 54.6% (inactive).
With `C=CCSc1nnc(NC(=O)CCl)s1` the growth was 119% (inactive).
`C=C(CBr)[C@@H]1CC[C@]2(C(=O)O)CC[C@]3(C)[C@H](CC[C@@H]4[C@@]5(C)CCC(=O)C(C)(C)[C@@H]5CC[C@]43C)[C@@H]12` was tested, and the growth was 121% (inactive).
In the case of `COc1ccc(Nc2ncc(Br)c(NCCCNC(=O)c3cccs3)n2)cc1`, the growth is reported as 49.2% (inactive).
With `O=C(CN1CCCCC1)Nc1nc(-c2cc3ccccc3oc2=O)cs1` the growth was 119% (inactive).
With `CCOC(=O)Cc1cnc(N/N=C(\C)c2cc3ccccc3o2)s1` the growth was 92.1% (inactive).
`COc1ccc(C(O)c2cc3c(N)c(C(=O)Nc4cccc(Br)c4)sc3nc2C)cc1` (stereo not given) was tested, and the growth was 17.9% (inactive).
With `CC(=O)c1c(C)nc2ccccc2c1/C=C/c1ccc(F)cc1` the growth was 100% (inactive).
With `Cc1cccc(/C=C/c2c(C(=O)/C=C/c3ccccc3)c(C)nc3ccccc23)c1` the growth was 33.7% (inactive).
`O=c1[nH]c(-c2ccccc2)nc2sc3cc(O)ccc3c12` was tested, and the growth was 97.9% (inactive).
`O=C(/C=C(/C=C/c1ccc2[nH]ccc2c1)OB(F)F)/C=C/c1ccc2[nH]ccc2c1` was tested, and the growth was 13.6% (inactive).
`C/C(Cc1ccc(Cl)cc1)=C(\c1ccc(O)cc1)c1ccc(Cl)cc1` was tested, and the growth was 112% (inactive).
For `CCCCC1=C(P(=O)(O)O)N[C@H](C(=O)O)CS1`, the growth was 80.7% (inactive).
With `COCCOc1cc2ncnc(N3CCN(c4cc(S(C)(=O)=O)c(C)cc4Cl)CC3)c2cc1OCCOC` the growth was 105% (inactive).
`COc1ccc(/C=N\Nc2nc(SCCC(C)C)nc(-c3ccc(OC)cc3)c2C#N)cc1` was tested, and the growth was 56.9% (inactive).
`COc1ccc(OC)c(-c2nc(SCC(=O)c3ccc(C#N)cc3)[nH]c(=O)c2C#N)c1` was tested, and the growth was 78% (inactive).
`NC(=O)c1c(NC(=O)c2ccc3ccccc3c2)sc2c1CCC(=O)C2` was tested, and the growth was 104% (inactive).
`CCO/C=N/C1=C(C#N)C(c2ccc(Cl)cc2)c2sc3c(F)cccc3c2O1` (stereo not given) was tested, and the growth was 81.9% (inactive).
In the case of `CCOC(=O)c1cc2c(n1C)-c1nc(NC(C)=O)sc1CCC2`, the growth is reported as 76.1% (inactive).
With `Cc1c[n+](Cc2ccc3ccccc3c2)cn1Cc1ccc2ccccc2c1` the growth was 35.3% (inactive).
